# From PubChem BioAssay
# Hits are enriched below; roughly 12% of the tested compounds scored in any of these assays.
# JMJD2A Tudor inh: blocks the human JMJD2A Tudor domain; O75164; AlphaScreen JMJD2A-Tudor / H3K4me3 peptide binding; Potency, µM (titrated, usually from 114 µM), without a hit: at the highest dose activity change, negative = inhibition, usual class: inhibitors; actives 4.4% (n = 390,000); also: % is scaled to controls: 0 for no effect and ±100 for the full control effect; nearly all actives have a fitted effect of over 50% in size
# BAZ2B block: blocks human BAZ2B; actives 4.4% (n = 360,000); Q9UIF8; AlphaScreen BAZ2B-H3K14Ac peptide displacement; AID 504333; Potency, µM (series often up to 114 µM), for the others: at the top dose activity change, negative = inhibition, actives largely listed as inhibitors; also: % is scaled to controls: 0 for no effect and ±100 for the full control effect; nearly all actives have a fitted effect of over 60% in size
#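 Protein-peptide AlphaScreen: BAZ2B 50 nM, b-H3K14Ac 50 nM, 1x PBS pH 7.4 + 0.01% Tween-20. Preincubation 30 min RT; cpd 30 min RT (top 110 uM); beads 20 min RT, light-protected.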
# G9a block: blocks human histone lysine methyltransferase G9a; G9a H3K9 monomethylation, AlphaScreen, 2 h; Potency, µM (doses to about 102 µM), inactives show top-dose activity, negative = inhibition, actives largely listed as inhibitors; actives 8.8% (n = 350,000); also: % is scaled to controls: 0 for no effect and ±100 for the full control effect; nearly all actives have a fitted effect of over 75% in size
# Target sequence (Q96KQ7 913-1193 limits assumed): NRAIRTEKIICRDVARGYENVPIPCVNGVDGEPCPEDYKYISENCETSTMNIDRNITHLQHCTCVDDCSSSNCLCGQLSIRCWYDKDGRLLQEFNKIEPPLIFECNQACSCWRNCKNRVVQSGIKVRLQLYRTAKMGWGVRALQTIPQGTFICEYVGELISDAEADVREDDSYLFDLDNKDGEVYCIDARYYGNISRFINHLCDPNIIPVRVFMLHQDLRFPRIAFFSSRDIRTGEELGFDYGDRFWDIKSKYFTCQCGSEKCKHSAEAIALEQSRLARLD
#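 Signal arises when biotinylated H3K9 peptide, once monomethylated, bridges streptavidin donor and antibody-captured acceptor beads. Enzyme at 20 nM was preincubated 15 min with test compounds; peptide 500 nM and SAM 20 uM then reacted for 2 h.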
# L3MBTL1 block: inhibitors of human L3MBTL1; Q9Y468; AlphaScreen L3MBTL1–H3K9me1 peptide binding; Potency, µM (titrated, usually from 57.1 µM), for the others: at the top dose activity, negative = inhibition, actives largely listed as inhibitors; actives 0.66% (n = 230,000); AID 485360; also: % is scaled to controls: 0 for no effect and ±100 for the full control effect; nearly all actives have a fitted effect of over 60% in size
#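 L3MBTL1 (50 nM) pre-complexed 30 min with biotinylated H3(1-15)K9me1 peptide (75 nM), then compounds added for 30 min at room temperature; AlphaScreen streptavidin donor/nickel chelate acceptor beads (10 ug/mL final) read after 30 min dark incubation.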
# HP1b binding inh: blocks HP1-beta chromodomain binding to methylated histone tails | Potency, µM (highest dose often 114 µM), for inactives: at the top dose activity change, negative = inhibition, actives largely listed as inhibitors | AlphaScreen HP1-beta / biotin-H3K9me3 peptide binding | actives 0.56% (n = 390,000); also: nearly all actives have a fitted effect of over 70% in size
# Target sequence (P83916 whole entry, looked up): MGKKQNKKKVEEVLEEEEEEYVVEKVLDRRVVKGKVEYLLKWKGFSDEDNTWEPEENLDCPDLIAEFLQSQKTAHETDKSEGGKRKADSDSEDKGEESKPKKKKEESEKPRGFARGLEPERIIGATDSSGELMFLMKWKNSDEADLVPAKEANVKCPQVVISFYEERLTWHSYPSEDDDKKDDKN
#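 Compound inhibition of the preformed complex between 50 nM HP1-beta and 50 nM biotinylated H3K9me3 peptide was read by AlphaScreen. Buffer was PBS pH 7.4 with 0.01% Tween-20. Incubations ran 30 min at room temperature, with 10 ug/mL donor/acceptor beads.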
# Sfp inh: blocks B. subtilis Sfp PPTase activity; Biochemical Sfp PPTase activity, qHTS; actives 3.5% (n = 310,000); Potency, µM, for the others: largest response in the series, negative = inhibition, most hits filed as inhibitors;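 also: the enzyme is Sfp with the accession as filed and its product quenches rhodamine fluorescence; 0% = enzyme reaction without inhibitor and -100% = no enzyme wells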
#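 Step 1, compound plus 15 nM Sfp-PPTase, 15 min, room temperature. Step 2, add rhodamine-CoA (5 uM) and BHQ-2-YbbR (12.5 uM). Step 3, read 525/598 nm fluorescence at 0 and 30 min.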
# Numbers without * were called inactive; u = inconclusive; x = not tested or not shown; [ ] = remark or other dose. Calls follow the shape of the dose curve; as a rule, active = well fitted curve in the direction sought with a large enough effect; inconclusive = small, poorly fitted or top-dose-only effect, or another doubt; inactive = no such curve, though single readings can be large; an effect the other way counts as inactive or inconclusive. Potency is read from the fitted curve at half-maximal effect.
SMILES,JMJD2A Tudor inh,BAZ2B block,G9a block,L3MBTL1 block,HP1b binding inh,Sfp inh
CC(=O)N1Cc2[nH]c3ccccc3c2CC1C(=O)O (stereo not drawn),-1%,u,x,8%,30%,-5%
CCOC(=O)c1ccc(NC(=O)Cn2c(=O)cc(C(F)(F)F)c3c(C)nn(C)c32)cc1,-15%,-2%,5%[59 µM],x,-6%,x
CCOc1ccc(NC(=S)NCCCn2ccnc2)cc1,-5%,0%,8%[59 µM],-1%,31%,18%
COCC(C)n1c(SCC(=O)c2cc(C)n(C)c2C)nc2ccccc2c1=O (stereo not drawn),u,50µM*,40µM*,-27%,-28%,-19%
Cc1sc(NC(=O)c2cccs2)nc1-c1ccccc1,-26%,-1%,-51%,2%,31%,15%
CCn1c(C)c(C)c2cc(C(=O)NCc3ccc(F)cc3)ccc21,u,u,-36%[59 µM],x,-2%,x
COc1ccc(NC(=O)COC(=O)CO/N=C(\C)c2ccc3c(c2)OCO3)cc1S(N)(=O)=O,-8%,4%,-15%[59 µM],0%,25%,x
CC(NC(=O)/C(C#N)=C/c1ccc(Cl)c([N+](=O)[O-])c1)c1ccccc1 (stereo not drawn),u,u,u,-12%,-8%,25µM*
COc1cc(/C=C2/SC(=S)N(CC(=O)O)C2=O)ccc1OC(=O)c1ccco1,-24%,-37%,45µM*,x,-25%,-16%
Cc1ccc(NC(c2nnc(-c3ccccc3)o2)c2ccccc2F)c(Cl)c1 (stereo not drawn),26%,16%,45%[59 µM],x,55%,x
COc1ccccc1-c1sc2cc3c(cc2c1-c1ccc(OCCN2CCCCC2)cc1)OCO3,11µM*,x,x,-17%,-24%,x
N#CC1=C(O)C(c2ccccc2)n2c1nc(=O)c1ccccc12 (stereo not drawn),-20%,u,25µM*,-14%,30%,-2%
O=C1c2ccccc2C(Nc2ccc(S(=O)(=O)N3CCCCC3)cc2)N1Cc1ccco1 (stereo not drawn),-25%,-21%,u,x,11%,40µM*
O=[N+]([O-])c1ccc(CNc2cccc(F)c2)s1,u,-36%,50µM*,-5%,-6%,1%
CN1C(=O)/C(=C/c2ccco2)SC1=Nc1ccc(N2CCOCC2)cc1,-25%,7.9µM*,7.1µM*,-1%,u,2%
Cc1cc(C)n2ncc(C(=O)NCC(C)C)c2n1,1%,x,x,x,x,x
CCOc1ccc(NC(=O)c2cc3c(=O)n4cccc(C)c4nc3s2)cc1,9%,2%,8%[59 µM],x,45%,x
O=C(COC(=O)c1cc(-c2ccccc2Cl)nc2ccccc12)Nc1ncc(C(F)(F)F)cc1Cl,u,u,-20%[59 µM],u,u,40µM*
COc1ccc(N2CCN(C(=O)c3cn(CC4CCCCC4)nn3)CC2)cc1,u,u,35µM*,x,-10%,5%
O=[S+]([O-])(c1ccc2c(c1)OCCO2)N1CCN([S+](=O)([O-])c2ccc(F)cc2Br)CC1,-10%,x,x,x,x,x
COc1ccc2c(c1)c1c(c(=O)n(-c3ccccc3C)c(=O)n1CC(N)=O)n2C,1%,-12%,-18%[59 µM],x,27%,x
COc1cc(C(c2c(O)nc(SC)[nH]c2=O)c2c(O)nc(SC)[nH]c2=O)cc(OC)c1OC,8%,9%,-1%[0.501 µM],1%[2.29 µM],31%,u
COC(=O)[C@@]1(Cc2ccc(F)cc2)[C@H]2c3cc(C(=O)N(C)C)n(Cc4nc5ccccc5[nH]4)c3C[C@H]2CN1C(=O)c1ccccc1,u,u,50µM*,-15%,-2%,-4%
Cc1cc2c(NC(=O)Nc3ccccc3)cccc2nn1,-2%,8%,u,-23%,27%,45µM*
Cc1ccc(-c2csc(=S)[nH]2)cc1,-34%,u,13µM*,x,4%,35µM*
SMILES,JMJD2A Tudor inh,BAZ2B block,G9a block,L3MBTL1 block,HP1b binding inh,Sfp inh
CCCCCC(=O)Nc1ccc(NC(=O)c2cc3ccccc3o2)c(OC)c1,-15%,-6%,-4%[59 µM],x,8%,x
CC(C)(CCl)C(=O)Nc1ccc(OC(F)(F)F)cc1,1%,10%,-1%,20%,61%,13%
O=C(CSc1ccc2nnc(-c3ccc(Cl)cc3)n2n1)N1CCc2ccccc21,-5%,-4%,7.9µM*,0%,47%,5%
COc1nccnc1NS(=O)(=O)c1ccc(NC(=O)c2cccc(C)c2)cc1,-11%,79µM*,x,6%,15%,-6%
Cc1ccc(C)c(OCC(O)CN2CCC(Cc3ccccc3)CC2)c1 (stereo not drawn),9%,-27%,-43%,x,47%,1%
CCN(CC)CCOC(=O)c1ccc(N/C=C(/C#N)c2nc(-c3cc4ccccc4oc3=O)cs2)cc1,u,-2%,1.6µM*,x,18µM*,-29%
COc1ccc(-n2c(SCC(=O)Nc3ccc(C(=O)O)cc3)nnc2-c2cccs2)cc1,79µM*,-3%,u,4%,30%,17%
O=C(NCCN1CCN(c2ccccc2)CC1)Nc1ccc(Cl)cc1,-14%,-3%,-1%,x,10%,10%
Cc1cc(C)n(CC(O)Cn2c3ccc(Br)cc3c3cc(Br)ccc32)c(=O)n1 (stereo not drawn),-35%,-2%,79µM*,x,u,-25%
CN(C)S(=O)(=O)c1cccc(NC(=S)NC(=O)c2ccco2)c1,u,-6%,40µM*,-12%,18%,x
CN(CCCCOc1ccc(F)cc1)Cc1ccccc1,22µM*,79µM*,x,-1%,u,-24%
CC(C)C[C@@H](CNCC(=O)[C@H](Cc1ccccc1)NC(=O)c1[nH]cnc1C(=O)N[C@@H](C)CN)NC(=O)c1nc[nH]c1C(=O)N[C@@H](C)C(=O)O,79µM*,x,x,x,55%,x
Clc1ccccc1N=C1NN=C(c2cccs2)CS1,-30%,x,89µM*,x,14%,-6%
COc1ccc(Nc2oc(COc3ccccc3OC)nc2C#N)cc1,u,u,u,-17%,-4%,0%
COc1ccc(NC(=O)c2sccc2SCc2cccc(C(F)(F)F)c2)cc1,52%,31%,u,37%,78%,8%
CCOC(=O)CSc1cn2c(n1)CCC2,-24%,6%,10µM*,-21%,13%,40µM*
Cc1ccc(NC(=O)CNCCCN2CCOCC2)cc1S(=O)(=O)N1CCCCC1,18µM*,50µM*,14µM*,-20%,u,79µM*
CC[C@H](C)[C@H](NC(=O)[C@H](CC(C)C)NC(=O)[C@@H](N)CO)C(=O)NCC(=O)N[C@@H](CCCN=C(N)N)C(=O)N[C@@H](CC(C)C)C(=O)O,x,x,x,x,x,21%
COCCNc1oc(-c2ccc(COc3ccc(OC)cc3)o2)nc1C#N,u,u,-29%[59 µM],x,u,x
O=C(NCc1ccccc1Cl)c1nnc(CS(=O)(=O)c2ccccc2)o1,-9%,3%,18%,8%,19%,5%
COCCn1c(-c2ccccc2)cnc1SCC(=O)Nc1cccc2ccccc12,50µM*,45µM*,32µM*,-27%,u,-15%
Clc1cc(Br)ccc1OCCn1ccnc1,3.2µM*,22µM*,8.9µM*,-9%,u,-17%
COc1nccnc1NS(=O)(=O)c1ccc(NC(=O)c2ccc(F)cc2)cc1,-15%,-4%,10%,x,-18%,6%
Cc1ccc(N(Cc2cccs2)C(=O)c2ccccc2Cl)cc1,12%,23%,7%[59 µM],x,46%,x
Cc1cc(C)c2oc(C(=O)Nc3nc4ccc(Cl)cc4s3)cc(=O)c2c1,-13%,-1%,-1%[59 µM],x,36%,x
